Data on seven compounds can be found in PubChem BioAssay (Tox21).

Where “and” joins values, the source holds several entries; their conditions need not be identical. Identical values can stand only once. Results filed as inconclusive are left out. Some compounds were tested as several samples or in several runs, with calls that do not always agree. Calls of active or inactive are those of the source. Unless noted, calls follow the shape of the full dose curve.

Experiment [1] in a line: qHTS assay to identify small molecule antagonists of the sonic hedgehog signaling (Shh) pathway (AID 1259369). Also: nearly all actives have a fitted effect of over 45% in size. Also: potency is read from the fitted curve at half-maximal effect. The essentials: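 3T3Gli1-Luc, conditioned-medium-stimulated, 24hr cpd, 37C/5% CO2; Gli1-driven firefly Luc luminescence after 30min RT with luciferase reagent. Cells plated 4hr before cpd.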
For experiment [2], the target named is Estrogen receptor beta (Homo sapiens) (UniProt Q92731). The experiment in a line: qHTS assay to identify small molecule agonists of the estrogen receptor beta (ER-beta) signaling pathway (AID 1259377; active = well fitted activation curve with a large enough effect in the signal ratio in the repeat runs, not every such curve was filed as active; the % refers to the signal ratio). In a few lines: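 ER-beta-UAS-bla HEK293T (GripTite) cells carrying a UAS-driven beta-lactamase reporter, in medium with 2% charcoal-stripped FBS, were exposed to compounds for 16 hr at 37C; LiveBLAzer B/G FRET substrate was then added and fluorescence read after 2 hours at room temperature.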
Sequence of Estrogen receptor beta (Homo sapiens) (Q92731 whole entry, looked up): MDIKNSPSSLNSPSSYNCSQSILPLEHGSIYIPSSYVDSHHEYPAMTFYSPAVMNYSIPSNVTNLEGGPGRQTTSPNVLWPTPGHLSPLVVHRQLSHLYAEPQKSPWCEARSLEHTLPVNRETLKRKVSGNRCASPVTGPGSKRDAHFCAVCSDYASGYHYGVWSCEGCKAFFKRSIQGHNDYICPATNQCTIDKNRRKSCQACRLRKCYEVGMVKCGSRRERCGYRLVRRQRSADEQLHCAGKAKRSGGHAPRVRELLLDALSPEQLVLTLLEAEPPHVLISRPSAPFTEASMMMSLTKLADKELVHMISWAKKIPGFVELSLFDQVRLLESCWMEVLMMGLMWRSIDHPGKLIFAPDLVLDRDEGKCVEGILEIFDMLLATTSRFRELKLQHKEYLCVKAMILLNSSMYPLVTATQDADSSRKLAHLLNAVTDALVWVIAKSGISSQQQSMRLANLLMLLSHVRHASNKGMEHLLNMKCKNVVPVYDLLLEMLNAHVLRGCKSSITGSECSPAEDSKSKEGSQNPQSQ
(In qHTS, concentration-response curves come from the screen itself.)

Experiment [3] has the same target. The experiment in a line: qHTS assay to identify small molecule antagonists of the estrogen receptor beta (ER-beta) signaling pathway (AID 1259378; active = well fitted inhibition curve with a large enough effect in the signal ratio in the repeat runs, not every such curve was filed as active; the % refers to the signal ratio). In a few lines: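 Antagonist mode: compounds added to beta-lactamase reporter HEK293T ER-beta-UAS cells stimulated with E2 (1nM final), 16 hr at 37C. LiveBLAzer B/G FRET substrate, 2 hours room temperature, fluorescence read-out.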

A short description of experiment [4]: qHTS assay to identify small molecule agonists of the androgen receptor (AR) signaling pathway in the presence of an antagonist - cell viability counter screen (AID 1259379; active = well fitted curve in the direction sought with a large enough effect in the repeat runs; an effect the other way counts as inactive or inconclusive;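 also: MDA-kb2 human breast cancer cells carrying an MMTV luciferase reporter; series mostly up to about 92 µM; nearly all actives have a fitted effect of over 25% in size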). The essentials:
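Cells: MDA-kb2 (MMTV-luc, AR and GR elements), 3,000/well, 5 hr settle. Added: nilutamide 3.0uM final, then compounds (15 conc.). Incubation: 16 hr, 37C, no CO2. Read-out: CellTiter-Fluor, 1 hr, fluorescence.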

A short description of experiment [5]: qHTS assay to identify small molecule agonists of the estrogen receptor beta (ER-beta) signaling pathway - cell viability counter screen (AID 1259380; active = well fitted curve in the direction sought with a large enough effect in the repeat runs; an effect the other way counts as inactive or inconclusive; also: nearly all actives have a fitted effect of over 30% in size; also: potency is read from the fitted curve at half-maximal effect). The essentials: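 HEK293T ER-beta-UAS-bla; 2% CS-FBS; 6 hr pre-plate, 16 hr cpd at 37C/5% CO2; LiveBLAzer read first, then CellTiter-Glo 30 min RT, luminescence.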
Experiment [6] can be described thus: qHTS assay to identify small molecule antagonists of the estrogen receptor beta (ER-beta) signaling pathway - cell viability counter screen (AID 1259382; active = well fitted curve in the direction sought with a large enough effect in the repeat runs; an effect the other way counts as inactive or inconclusive; also: series mostly up to about 92 µM; nearly all actives have a fitted effect of over 55% in size). In a few lines:
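Cells: ER-beta-UAS-bla HEK293T, 2,000/well, 2% CS-FBS, 6 hr settle. Cpd + E2 (1nM final), 16 hr, 37C/5% CO2. Bla FRET substrate 2 hr RT, then CellTiter-Glo 30 min RT, luminescence.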

Experiment [7] addresses Estrogen receptor (Homo sapiens) (UniProt P03372). The experiment in a line: qHTS assay to identify small molecule agonists of the estrogen receptor alpha (ER-alpha) signaling pathway in the presence of an antagonist (AID 1259383). Also: top concentration of the series differs between compounds; nearly all actives have a fitted effect of over 15% in size. The essentials: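 VM7Luc4E2, endog. ER-alpha + 4×ERE-luc; charcoal-stripped FBS, phenol red-free, 5 d; 24hr plating; +10.0nM ICI-182,780 (final); cpds 15 conc, 22hr, 37C/5% CO2; ONE-Glo luminescence.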

The nature of experiment [8]: qHTS assay to identify small molecule agonists or antagonists of the thyroid stimulating hormone receptor (TSHR) signaling pathway - wild type cell line counter screen (AID 1259384). In a few lines:
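Counter screen in untransfected Hek293: compounds (15-point titration, triplicate) plus phosphodiesterase inhibitor Ro20-1724 added after 18 h plating; 30 min RT. Intracellular cAMP via competitive d2/cryptate immunoassay, 1 h incubation.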

The target in experiment [9] is Thyrotropin receptor (Homo sapiens) (UniProt P16473). The experiment in a line: qHTS assay to identify small molecule antagonists of the thyroid stimulating hormone receptor (TSHR) signaling pathway (AID 1259385). Also: nearly all actives have a fitted effect of over 20% in size. In a few lines: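 Antagonist mode: compound-treated TSHR-expressing HEK293 cells were stimulated with 1.5 ng/mL TSH (final) in presence of Ro20-1724 for 30 min at RT. HTRF cAMP detection after 1 h; each compound tested at 15 concentrations, triplicate.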
Sequence of Thyrotropin receptor (Homo sapiens) (P16473 whole entry, looked up): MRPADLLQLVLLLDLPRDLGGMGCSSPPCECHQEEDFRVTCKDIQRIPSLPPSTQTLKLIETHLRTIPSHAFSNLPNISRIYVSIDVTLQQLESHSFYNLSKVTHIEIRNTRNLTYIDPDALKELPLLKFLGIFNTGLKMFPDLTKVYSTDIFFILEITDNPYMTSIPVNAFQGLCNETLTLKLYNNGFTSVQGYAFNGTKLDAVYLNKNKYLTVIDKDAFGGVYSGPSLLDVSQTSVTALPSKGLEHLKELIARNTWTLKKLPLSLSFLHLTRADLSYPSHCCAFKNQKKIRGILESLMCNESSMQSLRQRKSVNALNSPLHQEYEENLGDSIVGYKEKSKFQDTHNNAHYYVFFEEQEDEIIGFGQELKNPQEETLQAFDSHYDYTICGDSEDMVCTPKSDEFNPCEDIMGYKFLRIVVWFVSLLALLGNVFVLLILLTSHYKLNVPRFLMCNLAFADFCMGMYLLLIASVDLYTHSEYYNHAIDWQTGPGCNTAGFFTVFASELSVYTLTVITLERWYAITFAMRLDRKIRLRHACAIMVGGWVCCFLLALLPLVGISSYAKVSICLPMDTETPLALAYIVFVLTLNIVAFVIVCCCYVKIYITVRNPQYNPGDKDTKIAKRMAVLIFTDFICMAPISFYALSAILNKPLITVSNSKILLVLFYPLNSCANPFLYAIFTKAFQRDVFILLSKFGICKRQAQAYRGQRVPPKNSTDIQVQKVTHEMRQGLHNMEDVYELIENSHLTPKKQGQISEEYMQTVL

Experiment [10] deals with Progesterone receptor (Homo sapiens) (UniProt P06401). Description: qHTS assay to identify small molecule agonists of the progesterone receptor (PR) signaling pathway (AID 1346784). Also: nearly all actives have a fitted effect of over 30% in size. The essentials:
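PR-UAS-bla HEK 293T cells carrying a UAS-driven beta-lactamase reporter were seeded in medium with 2% charcoal-stripped FBS, preincubated 6 hr at 37C, then exposed to compounds in DMSO for 16 hr; agonism was read by LiveBLAzer B/G FRET fluorescence.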

A short description of experiment [11]: qHTS assay to identify small molecule antagonists of the progesterone receptor (PR) signaling pathway - cell viability counter screen (AID 1346798; active = well fitted curve in the direction sought with a large enough effect in the repeat runs; an effect the other way counts as inactive or inconclusive; also: series mostly up to about 92 µM; nearly all actives have a fitted effect of over 50% in size). The essentials: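 PR-UAS-bla HEK293T cells in medium with 2% charcoal-stripped FBS were treated with compounds plus R5020 for 16 hr at 37C. Cell viability was then read by CellTiter-Glo luminescence after 30 min at room temperature in the same wells.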

Experiment [12] can be described thus: qHTS assay to identify small molecule agonists of the progesterone receptor (PR) signaling pathway - cell viability counter screen (AID 1346799). Also: nearly all actives have a fitted effect of over 45% in size. In a few lines: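 PR-UAS-bla HEK293T cells, 3,000 per well in medium with 2% charcoal-stripped FBS, were preincubated 6 hr at 37C, then exposed to compounds for 16 hr; viability was read as CellTiter-Glo luminescence after 30 min at room temperature.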

The nature of experiment [13]: qHTS assay to identify small molecule agonists of the TGF-beta/Smad signaling pathway - cell viability counter screen (AID 1346829; active = well fitted curve in the direction sought with a large enough effect in the repeat runs; an effect the other way counts as inactive or inconclusive; also: top concentration of the series differs between compounds; nearly all actives have a fitted effect of over 45% in size). In a few lines:
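Tox21 qHTS format: SBE-bla HEK 293T cells treated with DMSO-dissolved compounds for 5 hr; CellTiter-Glo luminescence after 30 min at room temperature.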

Experiment [14] can be described thus: qHTS assay to identify small molecule agonists of the TGF-beta/Smad signaling pathway (AID 1346859; active = well fitted activation curve with a large enough effect in the signal ratio in the repeat runs, not every such curve was filed as active; the % refers to the signal ratio; also: series mostly up to about 77 µM). In a few lines:
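HEK 293T cells stably carrying a beta-lactamase reporter driven by the Smad binding element were seeded overnight, exposed to DMSO-dissolved compounds for 5 hr at 37 C, 5% CO2, then loaded with FRET substrate for 2 hr at room temperature.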

The target in experiment [15] is Thyrotropin-releasing hormone receptor (Homo sapiens) (UniProt P34981). Description: qHTS assay to identify small molecule antagonists of the thyrotropin-releasing hormone receptor (TRHR) signaling pathway (AID 1346877; active = well fitted inhibition curve with a large enough effect in the repeat runs, not every such curve was filed as active; also: series mostly up to about 51 µM). In a few lines:
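Intracellular calcium fluorescence, read kinetically every second over 3 min, reports TRH-evoked signalling in HEK293 cells carrying TRHR. Test compounds were added 5 min ahead of a 1 nM TRH challenge.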

For experiment [16] the target is unchanged. The experiment in a line: qHTS assay to identify small molecule agonists of the thyrotropin-releasing hormone receptor (TRHR) signaling pathway (AID 1346891). Also: series mostly up to about 58 µM. In a few lines: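 TRHR-expressing HEK293 cells were plated 18 h at 37 °C/5% CO2, loaded with calcium dye 2 h at 37 °C, then given compound in DMSO; fluorescence was read kinetically for 3 min at 1 s intervals.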

The nature of experiment [17]: qHTS assay to identify small molecule agonists of the estrogen receptor alpha (ER-alpha) signaling pathway in the presence of an antagonist - cell viability counter screen (AID 1259386; active = well fitted curve in the direction sought with a large enough effect in the repeat runs; an effect the other way counts as inactive or inconclusive;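 also: series mostly up to about 92 µM; cells exposed to compounds for 22 h at 37 °C before the viability read; nearly all actives have a fitted effect of over 30% in size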). In a few lines:
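VM7Luc4E2, stripped-serum pre-culture 5 d; 24hr plating; +ICI-182,780 10.0nM final; cpds 15 conc, 22hr, 37C/5% CO2; CellTiter-Fluor added at 21hr, fluorescence 1hr later.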

The target of experiment [18] is Progesterone receptor (Homo sapiens) (UniProt P06401). Description: qHTS assay to identify small molecule antagonists of the progesterone receptor (PR) signaling pathway (AID 1346795; active = well fitted inhibition curve with a large enough effect in the signal ratio in the repeat runs, not every such curve was filed as active; the % refers to the signal ratio). The essentials:
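PR-UAS-bla HEK293T cells carrying a UAS-driven beta-lactamase reporter were plated in medium with 2% charcoal-stripped FBS and rested 6 hr at 37C. Compounds were added with 1 nM R5020 (final) for 16 hr, then FRET substrate loaded 2 hr at room temperature.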

The nature of experiment [19]: qHTS assay to identify small molecule antagonists of the TGF-beta/Smad signaling pathway - cell viability counter screen (AID 1346824; active = well fitted curve in the direction sought with a large enough effect in the repeat runs; an effect the other way counts as inactive or inconclusive; also: nearly all actives have a fitted effect of over 50% in size). In a few lines: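 Cytotoxicity counter-screen run in the same wells as the beta-lactamase Smad reporter read: CellTiter-Glo luminescence after 30 min at room temperature. HEK 293T SBE-bla cells had 5 hr compound exposure at 37 C with TGF-beta1 (0.25 ng/mL stock).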

Experiment [20] concerns the target Androgen receptor (Homo sapiens) (UniProt P10275). Description: qHTS assay to identify small molecule agonists of the androgen receptor (AR) signaling pathway in the presence of an antagonist (AID 1259381). Also: nearly all actives have a fitted effect of over 15% in size. The essentials:
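MDA-kb2 cells, 3,000/well, rested 5hr at 37C/0% CO2 → nilutamide 3.0uM final or buffer → compounds, 15 conc. → 16hr at 37C → ONE-Glo, 30min RT → luminescence.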

Sequence of Androgen receptor (Homo sapiens) (P10275 whole entry, looked up): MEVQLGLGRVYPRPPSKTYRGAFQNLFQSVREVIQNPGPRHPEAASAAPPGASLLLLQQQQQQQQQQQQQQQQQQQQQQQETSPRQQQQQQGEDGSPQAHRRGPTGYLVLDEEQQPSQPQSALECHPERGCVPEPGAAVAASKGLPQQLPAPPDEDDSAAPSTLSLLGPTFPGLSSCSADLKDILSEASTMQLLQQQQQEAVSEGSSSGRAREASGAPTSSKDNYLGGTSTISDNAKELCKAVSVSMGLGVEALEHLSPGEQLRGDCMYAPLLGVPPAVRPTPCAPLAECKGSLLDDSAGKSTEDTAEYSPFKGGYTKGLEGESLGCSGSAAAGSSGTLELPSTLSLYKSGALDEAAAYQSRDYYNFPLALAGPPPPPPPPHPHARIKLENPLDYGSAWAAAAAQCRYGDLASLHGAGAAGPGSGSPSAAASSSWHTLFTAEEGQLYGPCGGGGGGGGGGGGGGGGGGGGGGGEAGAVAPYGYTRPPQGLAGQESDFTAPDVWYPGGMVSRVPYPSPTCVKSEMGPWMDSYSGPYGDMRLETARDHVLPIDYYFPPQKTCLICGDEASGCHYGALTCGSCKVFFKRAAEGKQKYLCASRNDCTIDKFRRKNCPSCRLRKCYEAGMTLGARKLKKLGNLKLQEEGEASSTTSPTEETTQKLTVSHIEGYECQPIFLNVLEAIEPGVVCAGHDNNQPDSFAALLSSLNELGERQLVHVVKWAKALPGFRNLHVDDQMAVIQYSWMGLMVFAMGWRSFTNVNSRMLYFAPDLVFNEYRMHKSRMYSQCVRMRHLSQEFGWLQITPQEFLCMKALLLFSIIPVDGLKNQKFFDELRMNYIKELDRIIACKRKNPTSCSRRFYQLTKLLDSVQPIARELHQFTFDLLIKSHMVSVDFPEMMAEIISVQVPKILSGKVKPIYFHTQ
Sequence of Thyrotropin-releasing hormone receptor (Homo sapiens) (P34981 whole entry, looked up): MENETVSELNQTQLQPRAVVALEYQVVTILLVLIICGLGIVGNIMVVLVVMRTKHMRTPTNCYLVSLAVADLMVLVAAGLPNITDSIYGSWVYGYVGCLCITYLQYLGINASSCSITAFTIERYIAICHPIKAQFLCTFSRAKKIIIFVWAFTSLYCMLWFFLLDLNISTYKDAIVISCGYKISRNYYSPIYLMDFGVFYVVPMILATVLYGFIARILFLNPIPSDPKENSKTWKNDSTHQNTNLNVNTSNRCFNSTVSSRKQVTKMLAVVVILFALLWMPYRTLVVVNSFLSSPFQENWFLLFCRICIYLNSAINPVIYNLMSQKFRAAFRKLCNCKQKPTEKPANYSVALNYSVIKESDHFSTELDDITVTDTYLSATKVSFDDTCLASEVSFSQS
Sequence of Estrogen receptor (Homo sapiens) (P03372 whole entry, looked up): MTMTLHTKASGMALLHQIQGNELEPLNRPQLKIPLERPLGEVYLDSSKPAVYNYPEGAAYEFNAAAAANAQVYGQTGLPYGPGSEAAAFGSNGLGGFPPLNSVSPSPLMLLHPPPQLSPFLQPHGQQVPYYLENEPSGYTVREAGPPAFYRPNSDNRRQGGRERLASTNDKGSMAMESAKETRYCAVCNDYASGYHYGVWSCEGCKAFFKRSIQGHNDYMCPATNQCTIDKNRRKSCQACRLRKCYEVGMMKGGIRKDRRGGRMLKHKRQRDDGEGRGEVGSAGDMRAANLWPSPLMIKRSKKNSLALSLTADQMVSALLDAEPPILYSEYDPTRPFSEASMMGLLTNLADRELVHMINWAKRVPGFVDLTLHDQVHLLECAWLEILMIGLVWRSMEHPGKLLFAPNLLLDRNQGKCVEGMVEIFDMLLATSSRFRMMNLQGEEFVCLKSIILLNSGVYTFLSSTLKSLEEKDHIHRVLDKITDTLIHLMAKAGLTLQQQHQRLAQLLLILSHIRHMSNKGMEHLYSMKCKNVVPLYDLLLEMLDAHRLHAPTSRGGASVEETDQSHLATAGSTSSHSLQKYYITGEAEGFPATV
Sequence of Progesterone receptor (Homo sapiens) (P06401 whole entry, looked up): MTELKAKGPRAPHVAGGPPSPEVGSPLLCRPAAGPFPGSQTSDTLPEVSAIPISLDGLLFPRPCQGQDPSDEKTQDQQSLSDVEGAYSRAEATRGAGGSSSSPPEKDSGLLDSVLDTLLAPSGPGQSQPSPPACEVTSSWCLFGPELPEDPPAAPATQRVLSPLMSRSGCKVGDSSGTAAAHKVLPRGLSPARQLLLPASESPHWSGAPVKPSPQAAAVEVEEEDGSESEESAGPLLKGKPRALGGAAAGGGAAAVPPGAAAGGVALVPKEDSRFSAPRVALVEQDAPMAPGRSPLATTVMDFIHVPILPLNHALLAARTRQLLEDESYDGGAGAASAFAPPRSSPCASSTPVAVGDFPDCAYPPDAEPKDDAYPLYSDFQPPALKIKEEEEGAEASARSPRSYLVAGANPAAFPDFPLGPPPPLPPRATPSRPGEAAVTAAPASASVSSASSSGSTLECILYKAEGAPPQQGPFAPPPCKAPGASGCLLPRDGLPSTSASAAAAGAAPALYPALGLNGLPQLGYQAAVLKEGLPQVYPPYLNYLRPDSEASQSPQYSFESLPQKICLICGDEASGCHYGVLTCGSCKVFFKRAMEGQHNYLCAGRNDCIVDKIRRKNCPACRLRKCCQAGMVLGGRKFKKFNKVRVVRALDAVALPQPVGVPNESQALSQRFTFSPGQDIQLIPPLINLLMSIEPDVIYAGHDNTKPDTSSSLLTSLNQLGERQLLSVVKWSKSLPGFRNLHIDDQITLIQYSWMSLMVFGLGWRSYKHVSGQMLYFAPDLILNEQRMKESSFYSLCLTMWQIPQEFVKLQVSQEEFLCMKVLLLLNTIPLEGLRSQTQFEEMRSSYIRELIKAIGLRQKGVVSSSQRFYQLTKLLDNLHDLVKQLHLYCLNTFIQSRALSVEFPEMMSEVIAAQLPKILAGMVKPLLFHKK

`CCN(CC)C(=O)C(C)Oc1cccc2ccccc12` (configuration not stated): the Potency entry in [1], in experiment [2], in experiment [3], in experiment [4], in [5] and in experiment [6] was “inactive” in each case. The Potency result in experiment [7], in [8], in experiment [9], in [10], in experiment [11] and in experiment [12] was “inactive” throughout. In addition, the Potency result in experiment [13], in experiment [14] and in [15] was “inactive” throughout. Besides, in experiment [16], the compound was called inactive.
With `CCCCOC(=O)COC(=O)c1ccccc1C(=O)OCCCC`, the Potency entry in experiment [1], in experiment [2], in experiment [3], in experiment [4], in experiment [5] and in experiment [6] was “inactive” each time. The Potency entry in [7], in [17], in experiment [10], in experiment [18], in [11] and in experiment [12] was “inactive” in each case. Also, the Potency entry in experiment [19], in experiment [13] and in experiment [14] was “inactive” throughout.
Turning to `O=[N+]([O-])/N=C1\NCCN1Cc1ccc(Cl)nc1`, the Potency result in experiment [1], in experiment [2], in [3], in [4], in [5] and in [6] was “inactive” in each case. In addition, the Potency entry in [7], in experiment [8], in experiment [9], in [17], in [10] and in experiment [18] was “inactive” in each case. Further, the Potency entry in experiment [11], in [12], in [19], in experiment [13] and in experiment [15] was “inactive” in each case. The result in experiment [20] and in experiment [16] was inactive.
Take `O=C1CCCO1`: the Potency result in experiment [1], in experiment [2], in experiment [3], in experiment [4], in experiment [5] and in [6] was “inactive” in each case. Besides, the Potency result in experiment [8], in experiment [9], in [17], in experiment [10], in [18] and in experiment [11] was “inactive” each time. Besides, the Potency entry in experiment [12], in [19], in experiment [13], in experiment [14] and in [15] was “inactive” each time. Further, the outcome in experiment [20] and in [16] was inactive.
In the case of `CCOS(=O)(=O)OCC`, the Potency entry in [1], in experiment [2], in [3], in experiment [4], in experiment [5] and in experiment [6] was “inactive” in each case. Further, the Potency entry in [7], in [8], in [9], in experiment [17], in [10] and in [18] was “inactive” each time. Also, the Potency entry in experiment [11], in experiment [12], in [13] and in [15] was “inactive” throughout. In experiment [16], the compound was classed as inactive.
As for `CNC(=O)CSP(=S)(OC)OC`, in experiment [1], the Potency is 14.1 µM (active) and inactive. The Potency result in experiment [2], in experiment [3], in experiment [4], in experiment [5], in experiment [6] and in experiment [7] was “inactive” throughout. Besides, the Potency entry in [8], in experiment [9], in experiment [17], in experiment [10], in experiment [18] and in experiment [11] was “inactive” each time. The Potency entry in experiment [12], in experiment [13], in [14] and in experiment [15] was “inactive” in each case. Moreover, the call in experiment [16] was inactive.
For `Cc1ccc(N=CN(C)C=Nc2ccc(C)cc2C)c(C)c1`, the Potency in experiment [1] is 54.7 µM (active) and inactive; in experiment [5], 54.7 µM (active) and 30.6 µM (active) and inactive. The Potency result in [2], in experiment [3], in [4], in [6], in experiment [7] and in experiment [8] was “inactive” throughout. In addition, the Potency result in experiment [9], in [17], in experiment [10], in experiment [18], in experiment [11] and in experiment [12] was “inactive” throughout. Further, the Potency result in experiment [13], in [14] and in [15] was “inactive” throughout. Besides, in experiment [16], the compound was called inactive.
